Measurements from PubChem BioAssay.
Where “and” joins values, the source holds several entries; their conditions need not be identical. Equal values may be shown once. Calls of active or inactive are those of the source.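 The calls were made as follows, unless noted: active = normalized viability below 100% at a tested concentration; inactive = the rest.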

Experiments:
[1] = molecular target: 6-phosphogluconate dehydrogenase, decarboxylating (Homo sapiens) (UniProt P52209); assay: inhibition of human phosphogluconate dehydrogenase – biochemical, recombinant enzyme, NADPH absorbance, primary screen (AID 1159550;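 active = at least 20% inhibition of 6-phosphogluconate dehydrogenase activity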); settings: recombinant 6PGD, NADPH absorbance 341 nm; at 10 µM; stronger effect = higher value
Chain of 6-phosphogluconate dehydrogenase, decarboxylating (Homo sapiens) (P52209 whole entry, looked up): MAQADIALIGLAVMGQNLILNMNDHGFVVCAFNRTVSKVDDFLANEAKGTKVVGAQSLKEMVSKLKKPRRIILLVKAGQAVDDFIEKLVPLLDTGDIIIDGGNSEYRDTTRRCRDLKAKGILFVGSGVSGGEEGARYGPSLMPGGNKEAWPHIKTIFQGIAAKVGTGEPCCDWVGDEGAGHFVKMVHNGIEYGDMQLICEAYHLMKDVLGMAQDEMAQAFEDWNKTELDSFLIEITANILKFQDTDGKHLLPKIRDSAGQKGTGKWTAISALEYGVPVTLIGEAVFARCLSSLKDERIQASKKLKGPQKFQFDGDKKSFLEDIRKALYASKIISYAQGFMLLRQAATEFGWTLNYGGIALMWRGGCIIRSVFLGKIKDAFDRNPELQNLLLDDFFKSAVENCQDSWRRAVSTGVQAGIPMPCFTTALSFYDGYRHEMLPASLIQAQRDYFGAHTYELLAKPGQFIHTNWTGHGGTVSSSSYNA

[2] = EMT-state selective cytotoxicity in co-culture – imaging, PC-3E GFP, TEM4-18 mCherry, primary screen (AID 1345086;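 active = compounds killing one labelled cell type while sparing the other, by normalised counts and ratio limits, not self-fluorescent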;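 as to all read-outs here: cells exposed to compound for 72 h before imaging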;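 as to red/green cell ratio (normalised): normalised mesenchymal count divided by normalised epithelial count so high means epithelial killing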); settings: PC-3E GFP / TEM4-18 mCherry co-culture, imaging cell counts, at 1 µM; for red/green cell ratio (normalised): actives lie on both sides, counts scaled to control wells, 1 = unselective
[3] = P. berghei load reduction in hepatocytes – cell-based, HepG2, luciferase luminescence, HepG2 viability, primary screen (AID 624349; in the data active = parasite load remaining mostly below about 12%, no sharp cut-off; inactive = mostly above about 10%;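 also: 100% = mean of DMSO negative control wells on the same plate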); settings: P. berghei liver stage in HepG2, luciferase luminescence, concentration not given here; parasite load remaining: stronger effect = lower value; viability: measured here: HepG2 viability without parasites
[4] = signal quenchers or enhancers, Cy5 substrate/SSB – biochemical, NIH Clinical Collection, E. coli SSB, artefact control for HCV NS3 helicase inhibitor project (AID 743268; call rule not given here); settings: Cy5-oligo bound E. coli SSB, fluorescence interference
[5] = test system: Hepatitis C virus NS3 helicase; assay: blockers of NS3h binding to DNA – biochemical, fluorescence polarization, NIH Clinical Collection, primary screen (AID 743270; call rule not given here); settings: NS3 helicase binding to Cy5-dT15 DNA, stronger effect = higher value, concentration not given here
[6] = molecular target: Single-stranded DNA-binding protein (Escherichia coli (strain K12)) (UniProt P0AGE0); assay: SSB-ssDNA binding inhibitors – biochemical, fluorescence polarization, NIH Clinical Collection, counter-screen for HCV NS3 helicase inhibitor project (AID 743271; in the data active = inhibition above about 28%); settings: E. coli SSB-DNA binding, stronger effect = higher value, concentration not given here
[7] = compounds distorting NS3 helicase fluorescence signal – biochemical, NIH Clinical Collection, artefact control for HCV NS3 helicase inhibitor project (AID 743272; call rule not given here;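 also: HCV NS3 helicase with a Cy5 labelled single stranded DNA probe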); settings: fluorescence interference counterscreen, HCV NS3 helicase assay; stronger effect = lower value
[8] = viability loss with induced miR-34 in A549 – imaging, A549 dox-inducible miR-34, nuclei and caspase counts, primary screen (AID 1347080;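 active = compounds whose cell count with miR-34 switched on is under 0.7 times the count with it off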); settings: A549 miR-34 inducible, Hoechst nuclei count, 48 h
[9] = molecular target: NAD(+) hydrolase SARM1 (Homo sapiens) (UniProt Q6SZW1); assay: blocking NAD cleavage by SARM1 SAM-TIR – cell lysate, NAD-Glo luminescence (AID 1508614;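 active = compound whose remaining NAD level is above about 45 nM, limit read from the data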;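 also: higher remaining NAD means stronger inhibition of SARM1 NADase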); settings: SAM-TIR HEK293T lysate NADase, at 1 µM, stronger effect = higher value
Chain of NAD(+) hydrolase SARM1 (Homo sapiens) (Q6SZW1 whole entry, looked up, the tested form may be a part): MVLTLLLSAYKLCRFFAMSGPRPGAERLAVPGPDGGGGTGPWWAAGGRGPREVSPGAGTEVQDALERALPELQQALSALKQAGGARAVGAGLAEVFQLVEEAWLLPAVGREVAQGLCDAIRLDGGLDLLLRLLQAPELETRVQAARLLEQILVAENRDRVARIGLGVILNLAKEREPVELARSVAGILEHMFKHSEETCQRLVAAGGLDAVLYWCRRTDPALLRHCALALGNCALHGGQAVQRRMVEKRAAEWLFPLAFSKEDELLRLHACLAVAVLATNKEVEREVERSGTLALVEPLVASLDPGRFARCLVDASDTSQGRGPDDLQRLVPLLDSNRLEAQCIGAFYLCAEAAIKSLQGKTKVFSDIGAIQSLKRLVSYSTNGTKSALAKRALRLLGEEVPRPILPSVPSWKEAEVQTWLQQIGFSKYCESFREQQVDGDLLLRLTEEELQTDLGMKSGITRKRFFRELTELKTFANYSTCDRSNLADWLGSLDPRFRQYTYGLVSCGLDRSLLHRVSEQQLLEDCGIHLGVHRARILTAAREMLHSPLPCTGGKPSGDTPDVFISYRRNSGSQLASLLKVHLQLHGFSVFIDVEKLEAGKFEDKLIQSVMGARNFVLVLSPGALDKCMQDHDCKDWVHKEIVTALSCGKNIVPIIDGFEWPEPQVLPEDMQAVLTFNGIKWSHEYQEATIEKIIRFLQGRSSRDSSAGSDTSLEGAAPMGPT

[10] = molecular target: Mitogen-activated protein kinase 7 (Homo sapiens) (UniProt Q13164); assay: Gal4-ERK5 driven luciferase induction – cell-based, HTS, primary screen (AID 1508626;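 active = luciferase signal above three times the same-plate solvent-only control wells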;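 also: luciferase driven by Gal4-ERK5 fusion binding five Gal4 sites before minimal TATA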); settings: HeLa Gal4-ERK5 transactivation, 18 h, at 5 µM, stronger effect = higher value
Chain of Mitogen-activated protein kinase 7 (Homo sapiens) (Q13164 whole entry, looked up, the tested form may be a part): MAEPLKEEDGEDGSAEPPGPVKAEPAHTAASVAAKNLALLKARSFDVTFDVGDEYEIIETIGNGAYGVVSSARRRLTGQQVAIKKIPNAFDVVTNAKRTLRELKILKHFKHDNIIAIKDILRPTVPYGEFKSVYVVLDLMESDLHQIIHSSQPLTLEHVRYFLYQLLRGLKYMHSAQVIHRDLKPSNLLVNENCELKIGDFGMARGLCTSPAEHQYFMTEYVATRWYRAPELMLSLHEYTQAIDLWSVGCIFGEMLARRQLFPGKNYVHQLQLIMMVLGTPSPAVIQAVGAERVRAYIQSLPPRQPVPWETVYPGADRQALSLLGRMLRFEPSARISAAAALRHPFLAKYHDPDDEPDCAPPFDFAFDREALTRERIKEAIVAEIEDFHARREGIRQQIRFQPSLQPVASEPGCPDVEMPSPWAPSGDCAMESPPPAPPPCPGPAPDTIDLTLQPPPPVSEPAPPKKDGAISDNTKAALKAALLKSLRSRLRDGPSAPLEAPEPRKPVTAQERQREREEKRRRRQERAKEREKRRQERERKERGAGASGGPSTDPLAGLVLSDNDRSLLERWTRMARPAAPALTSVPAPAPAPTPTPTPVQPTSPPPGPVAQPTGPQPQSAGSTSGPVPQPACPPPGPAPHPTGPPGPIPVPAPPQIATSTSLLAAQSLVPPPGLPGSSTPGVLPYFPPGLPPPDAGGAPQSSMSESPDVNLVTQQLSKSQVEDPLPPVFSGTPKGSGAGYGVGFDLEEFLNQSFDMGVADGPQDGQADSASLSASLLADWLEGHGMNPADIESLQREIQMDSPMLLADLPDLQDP

[11] = galactose survival enhancers in mitochondrial complex I cybrids – cell-based, galactose medium, ATP luminescence, primary screen (AID 1645843;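 active = z-score of at least 1.8 in each of two replicates, scored against plate mean and spread of sample wells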;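 also: positive z means more ATP and so rescue of galactose-driven cybrid death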); settings: complex I mutant cybrid cells, 72 h, stronger effect = higher value
[12] = test system: F380Y; assay: BK channel mutant inhibitors and activators – cell-based, U2OS BacMam, thallium flux, beta subunits, selectivity assay, profiling panel (AID 1259406;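 active = thallium flux through the channel raised or lowered by more than 3 SD from vehicle-only wells, actives on both sides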;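 also: initial slope of Thallos dye fluorescence rise after thallium is added; log ratio against the mean of 0.3% DMSO vehicle wells on the same plate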); settings: U2OS BacMam BK variants, at 30 µM
[13] = test system: F380Y/beta2Delta; assay: as above; settings: U2OS BacMam BK variants, at 30 µM
[14] = molecular target: Calcium-activated potassium channel subunit alpha-1 (Homo sapiens) + Leucine-rich repeat-containing protein 26 (Homo sapiens) (UniProt Q12791+Q2I0M4); assay: as above; settings: U2OS BacMam BK variants, F380Y/Slo1WT/gamma1, at 30 µM
Chain of Calcium-activated potassium channel subunit alpha-1 (Homo sapiens) + Leucine-rich repeat-containing protein 26 (Homo sapiens) (Q2I0M4 whole entry, looked up, one chain of several): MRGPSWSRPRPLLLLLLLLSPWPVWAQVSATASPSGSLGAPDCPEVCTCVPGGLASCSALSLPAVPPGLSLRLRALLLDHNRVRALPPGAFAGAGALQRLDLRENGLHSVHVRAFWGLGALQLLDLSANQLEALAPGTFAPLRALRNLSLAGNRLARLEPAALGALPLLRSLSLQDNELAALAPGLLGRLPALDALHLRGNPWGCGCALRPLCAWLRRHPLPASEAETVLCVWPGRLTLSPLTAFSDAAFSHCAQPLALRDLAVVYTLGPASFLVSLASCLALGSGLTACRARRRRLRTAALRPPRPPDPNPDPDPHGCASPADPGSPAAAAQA

[15] = test system: R275C; assay: as above; settings: U2OS BacMam BK variants, at 30 µM
[16] = test system: R275C/beta1; assay: as above; settings: U2OS BacMam BK variants, at 30 µM
[17] = test system: R275C/beta2Delta; assay: as above; settings: U2OS BacMam BK variants, at 30 µM
[18] = compounds altering viability of human ES cells (AID 493140; call rule not given here;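 also: cells exposed to compounds for four days before counting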); settings: human embryonic stem cell survival screen; stronger effect = higher value
[19] = MELAS cybrid and Rieske KO viability enhancers – cell-based, MELAS cybrids, Rieske KO mouse fibroblasts, CellTiter-Glo, primary screen (AID 1508586;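 active = mean z-score across replicates of 1.96 or higher in either the MELAS or the Rieske mutant cell line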;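 also: z relative to plate mean and SD of compound and empty wells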); settings: low glucose
[20] = drug combination growth inhibition, ovarian cancer – cell-based, oncology-focused library, rucaparib conditional, profiling panel (AID 1508598); settings: patient-derived ovarian cancer cells, CellTiter-Glo viability, 144 h, stronger effect = lower value
[21] = measured here: epithelial PC-3E GFP cell survival
[22] = measured here: mesenchymal TEM4-18 mCherry cell survival
[23] = stronger effect = lower value, cell number ratio, induced over uninduced
[24] = measured here: relative caspase fold change +Dox/-Dox
[25] = measured here: total cells with miR-34 induction, stronger effect = lower value
[26] = measured here: total cells without miR-34 induction
[27] = MELAS cybrid survival, CellTiter-Glo 48 h, stronger effect = higher value
[28] = Rieske KO mouse fibroblast survival, CellTiter-Glo 72 h

CC[C@H](/C=C/C(C)C1CCC2C3CCC4=CC(=O)CC[C@]4(C)C3CC[C@]12C)C(C)C (stereo partly drawn)
0.99: normalised cell number [2, 21]
inactive: inhibition [1] 11.4% | red/green cell ratio (normalised) [2] 0.98
0.97: normalised cell number [2, 22]

C#C[C@]1(OC(C)=O)CC[C@H]2[C@@H]3CCC4=CC(=O)CC[C@@H]4[C@H]3CC[C@@]21C
96.7%: viability [3]
inactive: parasite load remaining [3] 26.4% | fluorescence ratio [4] 1.05 | inhibition [5] -3.18% | inhibition [6] 7.15% | fluorescence ratio [7] 0.89 | inhibition [1] -1.74% | fold change [8, 23] 0.989 | remaining NAD [9] 24 nM | luciferase signal [10] 28 AU | z-score [11] -1.36 | log fold change Tl+ flux [12] -0.0982 | log fold change Tl+ flux [13] -0.0589 | log fold change Tl+ flux [14] -0.0258 | log fold change Tl+ flux [15] -0.00546 | log fold change Tl+ flux [16] 0.0232 | log fold change Tl+ flux [17] 0.0192
9170: cell count [8, 25]
1.09: fold change [8, 24]
9280: cell count [8, 26]

CC1(C)S[C@@H]2[C@H](NC(=O)[C@H](N)c3ccc(O)cc3)C(=O)N2[C@H]1C(=O)O
117% and 121% and 76%: viability [3]
inactive: survival [18] 6.33 | parasite load remaining [3] 78% and 120% and 88.8% | fluorescence ratio [4] 1.01 | inhibition [5] -4.09% | inhibition [6] 7.91% | fluorescence ratio [7] 1 | inhibition [1] 8.62% | fold change [8, 23] 0.943 and 0.821 | z-score [19, 27] 0.664 | remaining NAD [9] 10 nM | luciferase signal [10] 56 AU | z-score [11] 0.84 | log fold change Tl+ flux [12] -0.0516 | log fold change Tl+ flux [14] 0.0259 | log fold change Tl+ flux [15] 0.00882 | log fold change Tl+ flux [16] 0.0045 | log fold change Tl+ flux [17] -0.0233
10300 and 8970: cell count [8, 25]
1.29 and 1.62: fold change [8, 24]
active: log fold change Tl+ flux [13] -0.0816
0.115: z-score [19, 28]
10900: cell count [8, 26]

CC(C)CCCC(C)[C@H]1CCC2C3CC=C4CC(=O)CC[C@]4(C)C3CC[C@@]21C (stereo partly drawn)
1.01: normalised cell number [2, 21]
inactive: inhibition [1] 11.7% | red/green cell ratio (normalised) [2] 0.87
0.88: normalised cell number [2, 22]

CNCCC=C1c2ccccc2CCc2ccccc21
inactive: survival [18] 3.42 | fluorescence ratio [4] 1.02 | inhibition [5] -5.91% | inhibition [6] -4.29% | fluorescence ratio [7] 0.99 | inhibition [1] -10.4% | red/green cell ratio (normalised) [2] 1.12 | z-score [19, 27] -0.337 | remaining NAD [9] 10 nM | luciferase signal [10] 120 AU | z-score [11] -1.28 and -1.35 | log fold change Tl+ flux [14] 0.00764 | log fold change Tl+ flux [15] 0.0226
active: log fold change Tl+ flux [12] 0.169 | log fold change Tl+ flux [13] 0.217 | log fold change Tl+ flux [16] 0.165 | log fold change Tl+ flux [17] 0.126
1.26: normalised cell number [2, 22]
1.12: normalised cell number [2, 21]
-0.307: z-score [19, 28]

O=C(O[C@@H]1Cc2c(O)cc(O)cc2O[C@@H]1c1cc(O)c(O)c(O)c1)c1cc(O)c(O)c(O)c1
5880: cell count [8, 26]
0.79: normalised cell number [2, 21]
5870: cell count [8, 25]
active: fluorescence ratio [4] 0.63 | inhibition [6] 32.2% | fluorescence ratio [7] 0.8 | viability ([20]; at 0.00122 µM, OCI-P5x cells, with rucaparib 20 µM, 100% = cells with rucaparib alone) 73.5% | viability ([20]; at 0.00122 µM, OCI-P5x cells, without rucaparib) 91% | viability ([20]; at 0.00488 µM, OCI-P5x cells, with rucaparib 20 µM, 100% = cells with rucaparib alone) 90.4% | viability ([20]; at 0.0195 µM, OCI-P5x cells, with rucaparib 20 µM, 100% = cells with rucaparib alone) 82.9% | viability ([20]; at 0.0781 µM, OCI-P5x cells, with rucaparib 20 µM, 100% = cells with rucaparib alone) 96.1% | viability ([20]; at 0.313 µM, OCI-P5x cells, with rucaparib 20 µM, 100% = cells with rucaparib alone) 94.4% | viability ([20]; at 1.25 µM, OCI-P5x cells, with rucaparib 20 µM, 100% = cells with rucaparib alone) 97.8% | viability ([20]; at 5 µM, OCI-P5x cells, with rucaparib 20 µM, 100% = cells with rucaparib alone) 89.7% | viability ([20]; at 5 µM, OCI-P5x cells, without rucaparib) 92.1%
0.749: fold change [8, 24]
inactive: parasite load remaining [3] 87.1% | inhibition [5] -3.56% | inhibition [1] 15.4% | red/green cell ratio (normalised) [2] 1.15 | fold change [8, 23] 0.998 | viability ([20]; at 0.000305 µM, OCI-C5x cells, with rucaparib 10 µM, 100% = cells with rucaparib alone) 112% | viability ([20]; at 0.000305 µM, OCI-C5x cells, without rucaparib) 121% | viability ([20]; at 0.000305 µM, OCI-P5x cells, with rucaparib 20 µM, 100% = cells with rucaparib alone) 103% | viability ([20]; at 0.000305 µM, OCI-P5x cells, without rucaparib) 104% | viability ([20]; at 0.00122 µM, OCI-C5x cells, with rucaparib 10 µM, 100% = cells with rucaparib alone) 120% | viability ([20]; at 0.00122 µM, OCI-C5x cells, without rucaparib) 118% | viability ([20]; at 0.00488 µM, OCI-C5x cells, with rucaparib 10 µM, 100% = cells with rucaparib alone) 123% | viability ([20]; at 0.00488 µM, OCI-C5x cells, without rucaparib) 116% | viability ([20]; at 0.00488 µM, OCI-P5x cells, without rucaparib) 107% | viability ([20]; at 0.0195 µM, OCI-C5x cells, with rucaparib 10 µM, 100% = cells with rucaparib alone) 104% | viability ([20]; at 0.0195 µM, OCI-C5x cells, without rucaparib) 117% | viability ([20]; at 0.0195 µM, OCI-P5x cells, without rucaparib) 100% | viability ([20]; at 0.0781 µM, OCI-C5x cells, with rucaparib 10 µM, 100% = cells with rucaparib alone) 118% | viability ([20]; at 0.0781 µM, OCI-C5x cells, without rucaparib) 119% | viability ([20]; at 0.0781 µM, OCI-P5x cells, without rucaparib) 106% | viability ([20]; at 0.313 µM, OCI-C5x cells, with rucaparib 10 µM, 100% = cells with rucaparib alone) 109% | viability ([20]; at 0.313 µM, OCI-C5x cells, without rucaparib) 120% | viability ([20]; at 0.313 µM, OCI-P5x cells, without rucaparib) 110% | viability ([20]; at 1.25 µM, OCI-C5x cells, with rucaparib 10 µM, 100% = cells with rucaparib alone) 111% | viability ([20]; at 1.25 µM, OCI-C5x cells, without rucaparib) 108% | viability ([20]; at 1.25 µM, OCI-P5x cells, without rucaparib) 104% | viability ([20]; at 5 µM, OCI-C5x cells, with rucaparib 10 µM, 100% = cells with rucaparib alone) 117% | viability ([20]; at 5 µM, OCI-C5x cells, without rucaparib) 114% | luciferase signal [10] 48 AU
76.9%: viability [3]
0.91: normalised cell number [2, 22]

CC(=O)O[C@]1(C(C)=O)CC[C@H]2[C@@H]3C[C@H](C)C4=CC(=O)CC[C@]4(C)[C@H]3CC[C@@]21C
7550: cell count [8, 25]
8130: cell count [8, 26]
inactive: parasite load remaining [3] 22.6% | fluorescence ratio [4] 0.99 | inhibition [5] -0.45% | inhibition [6] -0.48% | fluorescence ratio [7] 0.97 | inhibition [1] 2.85% | fold change [8, 23] 0.928 | remaining NAD [9] 10 nM | luciferase signal [10] 68 AU | z-score [11] -1.19 | log fold change Tl+ flux [12] -0.0294 | log fold change Tl+ flux [13] -0.0667 | log fold change Tl+ flux [14] -0.0359 | log fold change Tl+ flux [15] -0.0267 | log fold change Tl+ flux [16] 0.0157 | log fold change Tl+ flux [17] 0.0115
77.3%: viability [3]
1.75: fold change [8, 24]
